# This is a sample that favours compounds with a hit; in the whole collection about 1.9% have one here.
# Neddylation inh: inhibitors of cullin neddylation, primary screen, biochemical, TR-FRET, uHTS, NAE and Ubc12; AID 651699, 2012; inhibition, % at 25 µM; 360,000 compounds, 0.58% hits; in the data active = inhibition above about 36%
# Vif inh: HIV Vif self-association inhibitors, primary screen, imaging, HEK293T, single point | inhibition, % at 7.49 µM | 340,000 compounds, 0.35% hits | HEK293T cells, Vif self-association by quenched fluorescence, 24 h; in the data active = inhibition above about 50%, passing the limit was not always enough; inconclusive = no clear call, values can overlap the other calls; inactive = below about 31%
# dFosB act-1: activators of delta FosB homodimer, primary screen, biochemical, fluorescence polarization, TAMRA-CDK5 oligo, single point | activation, % at 25 µM | 340,000 compounds, 0.99% hits | purified delta FosB; percent of positive-control signal above neutral wells | Protein FosB (Mus musculus), P13346;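 active = mean activation above about 17%, with every replicate also reaching it, limit read from the data, passing the limit was not always enough; inconclusive = only one of the two conditions met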
# Target sequence (P13346 whole entry, looked up): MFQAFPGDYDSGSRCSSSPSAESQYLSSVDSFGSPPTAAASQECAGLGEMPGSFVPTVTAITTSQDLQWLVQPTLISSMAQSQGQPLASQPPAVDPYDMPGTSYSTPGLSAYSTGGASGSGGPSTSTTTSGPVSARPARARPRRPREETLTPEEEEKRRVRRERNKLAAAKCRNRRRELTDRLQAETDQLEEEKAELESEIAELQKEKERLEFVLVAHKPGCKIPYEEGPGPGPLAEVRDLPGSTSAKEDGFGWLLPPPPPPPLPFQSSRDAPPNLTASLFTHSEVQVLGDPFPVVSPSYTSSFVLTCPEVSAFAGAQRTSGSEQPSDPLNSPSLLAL
# INS-1E GSIS act: GLuc luminescence reporter in INS-1E cells, primary screen for activators of glucose-dependent secretion of insulin | INS-1E GLuc reporter insulin secretion, 2-3 h | activation, % at 16.6 µM | 370,000 compounds, 0.61% hits;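 active = lowest replicate activation of at least 40%, so every replicate reaches that level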;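 also: 0% = median of neutral control wells and 100% = median of IBMX positive control wells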
# Bfl-1 A1 inh: caspase 3/7 activation in MEF A1-2A-BIM cells, primary screen, A1 inhibitor project, cell-based, luminescence, HTS; Caspase-Glo 3/7 luminescence, 3 h; percent of clofoctol response, vehicle zero; caspase activation, % (no concentration beside the values); 330,000 compounds, 0.066% hits; AID 2462, 2010;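 active = over half of replicate activation scores above 10%, or exactly half above 10 with the replicate mean above 10; inconclusive = replicate mean below 10 yet half the replicates above 10; inactive = over half of replicates below 10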
# dFosB act-2: activators of mouse delta FosB DNA binding, confirmation, biochemical, fluorescence polarization, TAMRA-CDK5 oligo, cherry-picked samples; shares compounds with dFosB act-1; purified delta FosB; normalised: neutral wells 0, positive control 100; activation, % at 24.9 µM; 2,400 tested, under 10 active;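 active = highest replicate activation at or above 34% and every replicate reaching that threshold; inconclusive = meets only one of the two criteria; inactive = meets neither criterion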;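 also: higher polarization means more probe DNA bound by delta FosB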
# Neddyl conf: blockade of NEDD8 conjugation to cullin – biochemical, TR-FRET, single concentration, confirmation | calls only at 25 µM | 1,800 compounds, 13% hits | TR-FRET cullin neddylation biochemical assay | AID 652217, 2013 | shares compounds with Neddylation inh; in the data active = inhibition above about 40%;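 also: neddylation substrate is the cullin 1 ring ligase complex with SKP2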
# An asterisk follows results filed as active; i = inactive; ? = inconclusive; . = no result shown; + = active, no number.
SMILES,Neddylation inh,Vif inh,dFosB act-1,INS-1E GSIS act,Bfl-1 A1 inh,Neddyl conf,others
O=C(Cc1ccncc1)N1CCCCN2[C@H](CO)[C@H](c3ccc(-c4ccncc4)cc3)[C@@H]2C1,.,.,.,3,.,.,
CC(C)(O)/C=C/C(=O)C(C)(O)C1C(O)CC2(C)C3CC=C4C(C=C(O)C(=O)C4(C)C)C3(C)C(=O)CC12C (stereo not given),-6,-4,-16,-15,.,.,
CC(C)NC(=O)N1C[C@@H]2C(c3ccccc3)[C@H](C1)N2CC1CC1 (stereo not given in full),.,.,.,11,.,.,
NC(N)=Nc1ccc2[nH]c3c(c2c1)C[C@@]1(O)[C@H]2Cc4ccc(O)c5c4[C@@]1(CCN2CC1CC1)C3O5 (stereo not given in full),-7,-8,45*,-5,.,.,dFosB act-2=5
CC1(O)CCC2C3CCC4=CC(=O)CCC4=C3C=CC21C (stereo not given),40*,43,7,.,.,i,
O=C(/C=C/c1c[nH]c2ccccc12)c1c(O)n(CCc2ccccc2)c(=O)[nH]c1=O,15,3,22*,.,1,.,dFosB act-2=?
C=C1C(=O)OC2CC(C)C3C=CC(=O)C3(C)C(O)C12 (stereo not given),8,-5,-15,.,.,.,
COC(=O)CCCC(NC(=S)N1CC2C[C@@H](C1)Cn1c2cccc1=O)C(=O)OC (stereo not given in full),-2,.,4,40*,0,.,
Cc1ccc(-c2cc(-c3ccccc3)cc(-c3ccccc3)[n+]2-c2ccc(C(=O)O)cc2)cc1,34*,4,1,5,0,+,
C[N+]1=C(/C=C/Nc2ccccc2)C(C)(C)c2ccccc21,-4,-3,23*,-34,0,.,dFosB act-2=?
O=C(O)[C@H]1[C@H](CO)[C@H]2Cn3c(ccc(-c4ccccc4)c3=O)[C@@H]1N2C(=O)C1CCCCC1,.,.,.,1,.,.,
CC(=O)N1C2CN(C)CC1C2c1ccc(Br)cc1 (stereo not given),.,.,.,-4,.,.,
c1cncc(-c2ccc(C3[C@H]4CNC[C@@H]3N4CC3CC3)cc2)c1 (stereo not given in full),.,.,.,14,.,.,
N=Cc1c(O)n(-c2ccc(C34CC5CC(CC(C5)C3)C4)cc2)c(=O)[nH]c1=O,8,3,46*,-20,0,.,
COc1cc2c(cc1OC)-c1c(OC)c(OC)cc3c1[C@H](C2)N(C)CC3,-7,2,-17,8,-1,.,
C/C=C/c1ccc([C@@H]2[C@@H](CO)N3CCCCN(C(=O)Cc4cccnc4)C[C@@H]23)cc1,.,.,.,4,.,.,
NC(N)=N/N=C/c1ccc(N2CCOCC2)cc1,54*,7,0,15,1,i,
CCn1c(O)c(C=NCc2ccccc2)c(=O)[nH]c1=S,-14,-8,0,35,0,.,
Cc1ccc(-n2nc(C)cc2NC(=O)COc2cc(C)cc3oc(=O)c4c(c23)CCC4)cc1,43*,-16,-4,0,1,i,
CCCCCCC(=O)N/N=C/c1c(O)n(CCCC)c(=S)[nH]c1=O,50*,-4,-16,-4,0,i,
CCCCC(=O)N/N=C/c1c(O)n(CCc2ccccc2)c(=O)[nH]c1=O,45*,-1,.,.,0,i,

# Screening results from PubChem.
